Hits are enriched below; roughly 18% of the tested compounds scored in any of these assays.
HepG2 viability – kills HepG2 cells in TGF-b inhibitor counter-screen; HepG2 CAGA-GFP viability, ATP luminescence, 18 h; Potency, µM (top dose mostly 46.1 µM), for the others: at the top dose activity change, negative = cytotoxicity, usual class: cytotoxic; hit rate 0.76% among 410,000; also: potency is read from the fitted curve at half-maximal effect
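CellTiter-Glo luminescence gave cytotoxicity after 18 hours at 37 degrees C. The cells were HepG2 CAGA-GFP in 1% FBS DMEM, stimulated with 500 pg/mL TGF-beta after compound addition. %Activity was normalised to no-cell wells (complete cell-killing) and DMSO (no toxicity), and curves were fitted and classified.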
TDP1 block – inhibitors of human tyrosyl-DNA phosphodiesterase TDP1 | Q9NUW8 | recombinant TDP1, AlphaScreen DNA substrate cleavage | Potency, µM (top dose mostly 130 µM), without a hit: at the top dose activity change, negative = inhibition, usual class: inhibitors | hit rate 0.28% among 350,000 | AID 485290; also: potency is read from the fitted curve at half-maximal effect; % is scaled to controls: 0 for no effect and ±100 for the full control effect; nearly all actives have a fitted effect of over 40% in size
Target sequence (Q9NUW8 whole entry, looked up): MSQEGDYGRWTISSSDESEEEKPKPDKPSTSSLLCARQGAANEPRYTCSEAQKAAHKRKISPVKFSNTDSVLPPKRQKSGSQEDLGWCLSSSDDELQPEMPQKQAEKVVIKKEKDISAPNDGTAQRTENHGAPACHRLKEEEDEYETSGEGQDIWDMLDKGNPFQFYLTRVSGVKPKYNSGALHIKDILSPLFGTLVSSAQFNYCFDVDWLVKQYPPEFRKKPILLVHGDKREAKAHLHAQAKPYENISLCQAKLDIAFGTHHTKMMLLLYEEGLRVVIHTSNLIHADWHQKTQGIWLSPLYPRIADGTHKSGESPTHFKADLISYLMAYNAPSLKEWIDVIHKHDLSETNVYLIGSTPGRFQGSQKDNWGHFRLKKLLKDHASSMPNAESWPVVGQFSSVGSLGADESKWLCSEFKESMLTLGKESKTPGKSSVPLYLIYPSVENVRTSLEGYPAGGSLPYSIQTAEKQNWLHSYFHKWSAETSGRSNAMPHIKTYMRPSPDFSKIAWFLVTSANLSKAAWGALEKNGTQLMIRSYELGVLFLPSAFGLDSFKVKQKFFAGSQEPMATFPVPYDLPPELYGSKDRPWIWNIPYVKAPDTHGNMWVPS
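AlphaScreen read-out: signal falls as enzyme removes the 3' tyrosine-FITC from a 5'-biotinylated DNA oligo (15 nM, 5 min, RT). Enzyme was E. coli-made recombinant Tdp1 at 1 nM, exposed to compound for 15 min beforehand; beads 10 ug/ml, 10 min.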
IL1B secr inh – inhibitors of inflammasome signaling (IL-1 beta secretion) | THP-1 LPS/ATP IL-1B secretion, AlphaLISA, 16 h; hits give low values | activity change, % at 57.5 µM | hit rate 4.7% among 360,000 | AID 743279; in the data active = activity change below about -50%; inconclusive = mostly about -30% to -49%; also: % is scaled to controls: 0 for no effect and ±100 for the full control effect
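Secreted IL-1B measured by AlphaLISA bead assay after 16 h compound exposure of THP-1 cells; compounds (final up to 57.5 uM) added 1 h before LPS (250 ng/mL) and ATP (1.25 mM) stimulation; lower signal means less secretion.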
TGFb inhibitor – blocks TGF-b signaling; hit rate 1.2% among 410,000; Potency, µM (highest dose often 46.1 µM), inactives show at the top dose activity, negative = inhibition, actives largely listed as inhibitors; HepG2 CAGA-GFP TGF-b/SMAD3 reporter, GFP fluorescence, 18 h; TGF-beta stimulated, 500 pg/mL final; AID 588855; also: potency is read from the fitted curve at half-maximal effect; % is scaled to controls: 0 for no effect and ±100 for the full control effect; nearly all actives have a fitted effect of over 65% in size
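HEPG2 CAGA-GFP cells (1000/well, DMEM with 1% FBS) were pre-incubated 2 h at 37 degrees C, given compound by pin tool, then stimulated with TGF-beta at 500 pg/mL final for 18 h before per-cell GFP fluorescence imaging.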
DT40 TDP1 no CPT – qHTS for Inhibitors of human tyrosyl-DNA phosphodiesterase 1 (TDP1): qHTS in cells in absence of CPT; DT40 Tdp1-/- hTDP1 cells, no CPT, ATP luminescence, 48 h; Potency, µM (titrated, usually from 46.2 µM), inactives show top-dose activity change, negative = growth inhibition, most hits filed as inhibitors; hit rate 15% among 420,000; also: potency is read from the fitted curve at half-maximal effect; % is scaled to controls: 0 for no effect and ±100 for the full control effect; nearly all actives have a fitted effect of over 55% in size
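Cells were dispensed at 400 per well, compounds added by pin tool, plates incubated ≥48 hr at 37 °C, then CellTiter-Glo added for 30 min at room temperature before luminescence reading. Line: DT40 Tdp1-/- complemented with hTDP1; camptothecin omitted.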
DT40 TDP1 CPT – DT40-hTDP1 cell growth loss with CPT; Potency, µM (series often up to 46.2 µM), for inactives: at the highest dose activity change, negative = growth inhibition, usual class: inhibitors; hit rate 12% among 420,000; chicken DT40 Tdp1-/-;hTDP1 cells + 20 nM CPT, ATP luminescence, 48 h; also: potency is read from the fitted curve at half-maximal effect; % is scaled to controls: 0 for no effect and ±100 for the full control effect; nearly all actives have a fitted effect of over 55% in size
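Chicken DT40 Tdp1-/- cells stably complemented with human TDP1 were seeded at 400 cells/well in medium containing 20 nM camptothecin, exposed to pin-transferred compounds, and grown at 37 °C for at least 48 hr. Viability was read as ATP luminescence.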
The depositor's hits bear a star; ? = inconclusive; · = not tested or not shown; [ ] = another dose, or the depositor's remark. Unless noted, calls follow the shape of the dose curve; as a rule, active = well fitted curve in the direction sought with a large enough effect; inconclusive = small, poorly fitted or top-dose-only effect, or another doubt; inactive = no such curve, though single readings can be large; an effect the other way counts as inactive or inconclusive.

SMILES	HepG2 viability	TDP1 block	IL1B secr inh	TGFb inhibitor	DT40 TDP1 no CPT	DT40 TDP1 CPT
O=C1C=CC(=O)N1CCCCCCN1C(=O)C=CC1=O	-109.6%	5.3%	-98.4*	4.47µM*	2.06µM*	1.46µM*
O=C(Nc1ccc(F)cc1)Nc1nnc(Cc2ccccc2F)s1	-20.8%	·	4.6	-20.5%	13µM*	16.4µM*
Cc1cccc(C)c1NC(=S)NCCc1ccc(O)c(O)c1	5.9%	0.0%	11.6	0.4%	13µM*	16.4µM*
CN1CCC(=C(c2ccccc2)c2ccc(Br)cc2)CC1	-96.1%	·	-27.4	?	16.4µM*	?
COCc1cc(C)nc2sc(C(=O)Nc3ccc(OC(F)(F)F)cc3)c(N)c12	-21.9%	-6.3%	·	0.1%	-29.1%	-15.6%
CC1(C)CC(=O)C(N=Nc2ccc(-c3ccccc3)cc2)=C(O)C1	-1.3%	2.4%	-29.2	-5.9%	3.4%	-3.0%
O=C1CC(c2ccccc2)=NN1c1ccccc1	-26.7%	·	-82.4*	?	14.6µM*	?
Cc1ccc(NC(=O)C2CCN(c3nc4ccccc4nc3C(F)(F)F)CC2)cc1C	-1.0%	0.0%	·	-28.7%	?	?
CCOc1ccc(CC(=O)NCC(c2cccs2)S(=O)(=O)c2ccc(F)c(C)c2)cc1 (stereo not given)	-3.6%	3.8%	·	8.5%	-12.3%	-0.1%
CC(=O)Nc1ccc(N2CCN(c3ccc(C(F)(F)F)cn3)CC2)nc1	-39.9%	5.1%	18.3	-2.9%	?	?
Cc1csc2nc(CNS(=O)(=O)c3ccc4c(c3)CCCC4)cn12	-1.0%	7.2%	18.6	8.4%	9.2µM*	?
N#C/C(=C\c1ccccn1)c1ccccn1	-17.1%	·	-94.2*	-10.0%	14.6µM*	23.1µM*
COC(=O)/C=C1/SC(=NC(=O)c2cccc([N+](=O)[O-])c2)NC1=O	-29.2%	3.1%	?	1.4%	?	?
Cc1cccc(N2CCN(C(=O)CCc3nnc4n(CC(C)C)c(=O)c5ccccc5n34)CC2)c1C	3.4%	-3.9%	·	-8.0%	?	-21.4%
Cc1ccc(Cn2ncc3c(N4CCN(C5CCCC5)CC4)ncnc32)cc1	-3.1%	6.0%	12.4	1.4%	-26.3%	?
c1ccc2ncccc2c1	-3.8%	0.8%	27.8	28.7%	-1.0%	0.1%
CCOc1ccc(-n2c(=O)c3c(C)c(C)sc3n(CC(=O)Nc3ccc(CC)cc3)c2=O)cc1	-3.1%	-5.9%	·	-0.6%	-22.3%	?
O=C(N/N=C/c1ccc(Cl)cc1Cl)c1n[nH]c2c1CCCC2	-5.9%	5.3%	3.7	-21.1%	2.91µM*	2.91µM*
CCC(=O)Nc1ccccc1N1CCN(c2ccc(F)cc2)CC1	-15.3%	·	-25.7	-3.0%	?	20.6µM*
O=S(=O)(Nc1ccc(Br)cc1)N1CCOCC1	4.7%	1.1%	-3.9	7.4%	13.1%	-4.6%
Cc1ccc(N(C(=O)c2snc(C(N)=O)c2N)C(C(=O)NCC2CCCO2)c2ccc(C)o2)c(C)c1 (stereo not given)	-14.4%	·	?	-17.9%	16.4µM*	18.4µM*
O=C(COc1ccc(F)cc1)NC1CC(=O)N(c2ccc3c(c2)OCCO3)C1 (stereo not given)	1.7%	2.6%	·	-10.0%	-22.2%	-13.9%
Cc1ccc(CNC(=O)c2ccc(F)c(S(=O)(=O)N3CCOCC3)c2)cc1	-2.9%	5.4%	5.5	-4.0%	-5.3%	-6.0%
Cn1c(=O)c2cc(NC(=O)NCc3ccccc3)ccc2n1C/C=C/c1ccccc1	-4.9%	·	0.0	-16.1%	7.31µM*	7.31µM*
COc1ccc(C(CNC(=O)c2oc3ccccc3c2C)N2CCCCC2)cc1 (stereo not given)	-28.1%	7.0%	·	-17.8%	23.1µM*	16.4µM*
SMILES	HepG2 viability	TDP1 block	IL1B secr inh	TGFb inhibitor	DT40 TDP1 no CPT	DT40 TDP1 CPT
C[C@@H]1CC=C[C@H]2[C@H]1C(=O)N(Cc1ccccc1)[C@H]2c1ccc(F)c(-c2ccc(N(C)C)cc2)c1	-8.4%	8.3%	-1.1	-10.1%	14.6µM*	8.2µM*
C[C@]12CCC(=O)C=C1CC[C@@H]1[C@@H]2CC[C@@]2(C)[C@H]1CC[C@@]21CCC(=O)O1	-23.7%	·	-13.1	-16.8%	9.2µM*	?
COc1ccc(/C=C/C(=O)NCCN2CCOCC2)cc1OC	6.5%	-3.6%	-4.4	19.5%	20.6µM*	?
Cc1cccc(NC(=O)CCNS(=O)(=O)c2ccc3c(c2)CCN3C(=O)C2CC2)c1	-14.0%	2.2%	·	-2.0%	20.6µM*	18.4µM*
COc1ccc(CCNc2nc3ccccc3c3nc(-c4cccc(C)c4)nn23)cc1OC	-19.2%	2.0%	·	0.0%	7.31µM*	?
NC1(C#Cc2ccc3oc(=O)c(-n4cc(-c5ccsc5)nn4)cc3c2)CCCCC1	-32.6%	-1.4%	-99.3*	?	8.2µM*	8.2µM*
CC(=O)N1CCOc2ccc(S(=O)(=O)N3CCC(C(=O)NCc4ccccc4)CC3)cc21	2.9%	-7.4%	8.0	14.4%	0.8%	-21.8%
Cc1ccc(CNS(=O)(=O)c2c(C)[nH]c(=O)[nH]c2=O)cc1	2.8%	·	7.8	-3.3%	17.3%	-4.3%
CN(C1CCCCC1)S(=O)(=O)c1ccc2c(c1)c(=O)c(C(=O)NCc1ccc(F)cc1)cn2C	4.2%	-2.3%	·	8.1%	-23.9%	?
COCC(C)n1c(SCC(=O)Nc2cccnc2Cl)nc2ccccc2c1=O (stereo not given)	-11.7%	·	-15.1	-5.4%	?	3.5%
CC(C)(C)c1ccc(C(=O)N2CCC2(C)C(=O)Nc2ccc3[nH]ncc3c2)cc1 (stereo not given)	-21.9%	·	-1.4	-7.8%	14.6µM*	20.6µM*
CC(C)NCCCCOc1ccccc1-c1ccccc1	·	-10.7%	·	·	·	·
